HT1080 IDH1KD tx – HT-1080 IDH1 knockdown cell toxicity (counter line); actives 2% (n = 360,000); HT-1080 IDH1 knockdown viability, ATP luminescence, 48 h; Potency, µM (highest dose often 46.1 µM), actives largely listed as cytotoxic
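Knockdown cells (IDH1KD HT-1080) received compounds 2 h after plating at 750 cells/well and were kept 48 h at 37 °C in 5% FBS RPMI. A CellTiter-Glo luminescence read gave % activity for curve fitting.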
KB-3-1 cytotox – kills parental KB-3-1 adenocarcinoma cells. KB-3-1 viability, CellTiter-Glo ATP luminescence, 72 h. Potency, µM (top dose mostly 46.1 µM), most hits filed as cytotoxic. actives 1.4% (n = 400,000). AID 1347075; note: nearly all actives have a fitted effect of over 60% in size
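Cells are dispensed, compounds pinned in, plates held at 37 °C for 72 h, then CellTiter-Glo is added and luminescence read after 10 minutes. Cell line: parental KB-3-1 in phenol-red-free DMEM, 10% FBS.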
HT1080-NT tox – kills 2HG-producing HT-1080-NT fibrosarcoma cells; actives 1.6% (n = 360,000); HT-1080-NT fibrosarcoma viability, CellTiter-Glo ATP luminescence, 48 h; AID 686970; Potency, µM (top dose mostly 46.1 µM), usual class: cytotoxic;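 note: NT is the 2HG producing partner of a matched IDH1 knockdown line; nearly all actives have a fitted effect of over 55% in size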
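Fibrosarcoma NT cells, 750 per well in 5% FBS RPMI, were exposed to compound for 48 hours. Viability: CellTiter-Glo luminescence.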
DT40 TDP1 CPT – DT40-hTDP1 cell growth loss with CPT. Potency, µM (highest dose often 46.2 µM), actives largely listed as inhibitors. actives 12% (n = 420,000). chicken DT40 Tdp1-/-;hTDP1 cells + 20 nM CPT, ATP luminescence, 48 h; note: nearly all actives have a fitted effect of over 55% in size
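Cell growth measured by CellTiter-Glo luminescence after a minimum 48 h, 37 C compound exposure with 20 nM CPT in Tdp1-knockout DT40 cells stably expressing hTDP1, seeded 400/well; qHTS titration format.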
DT40 TDP1 no CPT – qHTS for Inhibitors of human tyrosyl-DNA phosphodiesterase 1 (TDP1): qHTS in cells in absence of CPT; DT40 Tdp1-/- hTDP1 cells, no CPT, ATP luminescence, 48 h; actives 15% (n = 420,000); Potency, µM (titrated, usually from 46.2 µM), most hits filed as inhibitors; AID 686978, 2013; note: nearly all actives have a fitted effect of over 55% in size
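Readout: luminescence from CellTiter-Glo after 30 min in the dark at RT. Cells: DT40 Tdp1-/- with stable hTDP1, 400/well. Exposure: compounds alone, ≥48 hr, 37 °C.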
KB-V1 cytotox – KB-V1 MDR subline cytotoxicity; Potency, µM (series often up to 46.1 µM), actives largely listed as cytotoxic; actives 3.4% (n = 400,000); KB-V1 MDR cells viability, CellTiter-Glo, 72 h; note: nearly all actives have a fitted effect of over 60% in size
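KB-V1 cells (P-gp-expressing MDR subline of KB-3-1) in phenol-red-free DMEM with 10% FBS were exposed to library compounds over a concentration series for 72 h at 37 degrees C. Viability read by CellTiter-Glo luminescence; concentration-effect curves fitted after normalization.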
A number is an active result; i = inactive; ? = inconclusive; nt = no result given; [ ] = remark or other dose. A selection: hits, their analogues and other compounds. The true share with any hit is near 19%. Calls come from the whole dose curve; as a rule, active = well fitted curve in the direction sought with a large enough effect; inconclusive = small, poorly fitted or top-dose-only effect, or another doubt; inactive = no such curve, though single readings can be large; an effect the other way counts as inactive or inconclusive.

SMILES | HT1080 IDH1KD tx | KB-3-1 cytotox | HT1080-NT tox | DT40 TDP1 CPT | DT40 TDP1 no CPT | KB-V1 cytotox
CC(C)(C)N=C1NN=C(c2cc3ccccc3o2)CS1 | i | i | i | ? | 23µM | ?
CC(C)NC(=O)Cn1ccc2cc(S(=O)(=O)N3CCCCCC3)ccc21 | nt | i | nt | ? | ? | i
COc1ccccc1OCc1nc2ccccc2n1Cc1ccccc1 | nt | i | nt | ? | 16.4µM | i
CCCCNc1nnc(SCC(=O)N2CCN(S(=O)(=O)c3ccc4ccccc4c3)CC2)s1 | i | i | i | ? | 23µM | ?
COc1ccc(CCNC(=O)CCCn2c(=O)c3ccccc3n(Cc3ccccc3)c2=O)cc1OC | nt | i | nt | ? | 16µM | i
O=[N+]([O-])c1ccc(S(=O)(=O)NCCS(=O)(=O)N2CCN(c3ccccc3)CC2)cc1 | i | i | i | ? | 16µM | i
O=C(O)c1ccccc1NC(=S)NC(=O)c1sc2ccccc2c1Cl | i | i | i | ? | 16.4µM | i
COc1ccc(OC)c(CNC(=O)c2cnc(N(C)C)nc2)c1 | nt | i | nt | i | i | i
Cc1sc(NC(=O)/C=C/C(=O)O)c(C(N)=O)c1-c1ccc(C(C)(C)C)cc1 | 21µM | i | ? | 23µM | ? | i
CCCCn1c(N)c(N(CC)C(=O)c2cccs2)c(=O)[nH]c1=O | i | i | i | i | i | ?
O=C(Nc1nnc(-c2ccccn2)o1)c1ccc(Br)cc1 | i | i | ? | ? | 18µM | i
CC(=O)Nc1ccc(-c2ccnc3c2CC(C)(C(=O)NCc2ccncc2)O3)cc1 (stereo not drawn) | i | i | i | i | i | i
CCCCCC(=O)Nc1ccc2ccccc2c1 | i | i | i | i | i | i
CCOC(=O)C1CCN(C(c2cc(OC)c(OC)c(OC)c2)c2sc3nc(C)nn3c2O)CC1 (stereo not drawn) | i | i | i | ? | i | i
COc1ccc(C2NCCc3c2[nH]c2ccccc32)cc1CSc1nc2ccccc2s1 (stereo not drawn) | 23µM | ? | 23µM | ? | ? | 23µM
CCC(=O)NC(Nc1sc2c(c1C(=O)OC)CCC2)C(Cl)(Cl)Cl (stereo not drawn) | i | ? | i | 15µM | 15µM | 23µM
O=C1C(=Cc2ccncc2)CCCc2ccccc21 | ? | ? | i | 23µM | 21µM | ?
CCCNC(=O)c1cc(C2CCCCN2C(=O)c2ccc(C#N)cc2)on1 (stereo not drawn) | i | i | i | i | i | i
CC(=O)Nc1ccc(S(=O)(=O)NCCS(=O)(=O)N2CCN(c3ccccc3F)CC2)cc1 | i | i | i | 16µM | 21µM | i
O=C1c2cccc3cccc(c23)C(=O)N1OS(=O)(=O)c1ccc(Cl)cc1 | i | i | i | ? | 18.4µM | i
Cc1cc(C)c2nc(N(CCCN(C)C)C(=O)c3ccc4c(c3)OCCO4)sc2c1 | ? | ? | 12µM | 13µM | 16µM | 26µM
COCCn1c(CNC(=O)c2cc(OC)c(OC)c(OC)c2)nc2cccnc21 | nt | nt | nt | i | i | nt
C=C(C)C(=O)OC1(C(F)(F)F)Oc2cc(C)ccc2NC1=O (stereo not drawn) | ? | i | ? | 16.4µM | 16.4µM | i
CCN1CCN(c2c(S(=O)(=O)c3ccc(C)c(C)c3)cnc3cc(OC)c(OC)cc23)CC1 | nt | ? | nt | 15µM | ? | ?
CCCOc1ccc(-c2nc(N3CCN(CC)CC3)c3ccccc3n2)cc1 | i | i | i | ? | 29µM | i
SMILES | HT1080 IDH1KD tx | KB-3-1 cytotox | HT1080-NT tox | DT40 TDP1 CPT | DT40 TDP1 no CPT | KB-V1 cytotox
COc1ccccc1C(=O)NC(CCSC)C(=O)N1CCC(Cc2ccccc2)CC1 (stereo not drawn) | i | i | i | 15µM | 18µM | i
COc1ccc(-c2csc(NC(=O)COc3ccc(N(C)S(=O)(=O)c4ccc(C)cc4)cc3)n2)cc1 | i | i | i | 5.17µM | 6.51µM | i
O=C(NCCN1C(=O)S/C(=C\c2cccnc2)C1=O)C1=NN(c2ccccc2)C(=O)CC1 | i | i | i | ? | 23µM | i
O=S(=O)(Nc1ccc(O)c2ccccc12)c1cccs1 | 21µM | ? | 26µM | 2.1µM | 4.6µM | ?
COc1ccc(-c2ccc(NS(=O)(=O)c3ccc(NC(C)=O)cc3)cc2)nn1 | nt | i | nt | ? | ? | i
CC(C)Oc1ccc(/C=N/NC(=O)C2CCCN2S(=O)(=O)c2ccc(Cl)cc2)cc1 (stereo not drawn) | i[9.24 µM] | i | i | ? | 21µM | ?
Cc1cc(C)cc(NC(=O)CN2C(=O)c3ccccc3Sc3ncccc32)c1 | nt | i | nt | ? | ? | i
Cc1noc(NC(=O)c2ccccc2C(F)(F)F)c1C#N | i | i | i | i | i | i
COc1ccc(C(=O)OCc2cc(=O)n3nc(-c4cccs4)sc3n2)cc1 | nt | i | nt | i | ? | i
CCOC(=O)Nc1ccc2c(CN3CCN(S(=O)(=O)c4ccccc4)CC3)cc(=O)oc2c1 | i | i | i | 13µM | ? | ?
COc1cccc(C(=O)C(=O)N2CCN(C(=O)OCc3ccccc3)CC2)c1 | i | i | i | ? | ? | ?
C[C@H](NC(=O)OC(C)(C)C)c1nnc(SCC(=O)c2ccc(Cl)cc2)o1 | i | i | i | 16µM | 21µM | ?
Cc1nc(-c2ccc(F)cc2)sc1CCNC(=O)c1ccco1 | nt | i | nt | ? | ? | i
CC(=O)C1=CCC(c2ccco2)N(S(=O)(=O)c2ccc(C)cc2)C1 (stereo not drawn) | i | i | i | ? | ? | i
COc1cc(OC)cc(C(=O)Nc2cc(C)nn2-c2ccccc2)c1 | i | i | i | i | i | i
CCCCN(C(=O)c1ccco1)C1CCS(=O)(=O)C1 (stereo not drawn) | i | ? | i | i | i | i
COc1ccc(OC)c(Nc2nc(-c3cccs3)cs2)c1 | i | i | ? | i | i | ?
O=C(NCc1ccc2c(c1)OCO2)C1CCCN(S(=O)(=O)c2cccc3nonc23)C1 (stereo not drawn) | i | i | i | ? | ? | i
